Columns and labels:
Assay in all cases: yeast three-hybrid, YBZ-1, SC-Leu-His + 0.5 mM 3-AT, 4 days
Details in all cases: tags: N-Gal4 AD-HA kept; label: inside an RPR1-promoter hybrid RNA with tandem MS2 sites; ssRNA
[1] = target: PUM1 PUF domain R3-GNE (Homo sapiens, UniProt Q14671 828-1176, C935G;R936N;Q939E)
Procedure, shortened: (§1)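 Sequencing with Illumina followed PCR amplification of the repeat regions from transformants grown four days on SC-Leu (input) or SC-Leu-His + 0.5 mM 3-AT (selection). The transformants were strain YBZ-1 with a LexA–MS2 coat fusion and a HIS3 reporter, carrying Pumilio-1 PUF domain libraries and matching RNA elements. The interaction score is the log change in variant frequency from input to selection, computed in log2 with a pseudocount of 1 for absent variants.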

[2] = target: PUM1 PUF domain R3-IYS (Homo sapiens, UniProt Q14671 828-1176, C935I;R936Y;Q939S)
Procedure, shortened: as §1

[3] = target: PUM1 PUF domain R8-KKF (Homo sapiens, UniProt Q14671 828-1176, N1122K;Y1123K;Q1126F)
Procedure, shortened: as §1

[4] = target: PUM1 PUF domain R8-CHR (Homo sapiens, UniProt Q14671 828-1176, N1122C;Y1123H;Q1126R)
Procedure, shortened: as §1

[5] = target: PUM1 PUF domain R5-FRQ (Homo sapiens, UniProt Q14671 828-1176, C1007F)
Procedure, shortened: as §1

[6] = target: PUM1 PUF domain R5-GWW (Homo sapiens, UniProt Q14671 828-1176, C1007G;R1008W;Q1011W)
Procedure, shortened: as §1

[7] = target: PUM1 PUF domain R3-ARL (Homo sapiens, UniProt Q14671 828-1176, C935A;Q939L)
Procedure, shortened: as §1

[8] = target: PUM1 PUF domain R1-RKS (Homo sapiens, UniProt Q14671 828-1176, S863R;R864K;Q867S)
Procedure, shortened: as §1

[9] = target: PUM1 PUF domain R1-RQN (Homo sapiens, UniProt Q14671 828-1176, S863R;R864Q;Q867N)
Procedure, shortened: as §1

“GGCUAGAACUAGUGGAUCCCCCGGCGCCCGGCGGCUCGAGCCCGGGUAAGUGUAAGUAGUCUGCAUGCCGCCGGGCGCCAUGCCUGCAGGUCGACUCUAGAAAACAUG” was tested, and the binding signal [1] was 2.22 log2 enrichment (interaction score) and the binding signal [2] was 4.72 log2 enrichment (interaction score).
For “GGCUAGAACUAGUGGAUCCCCCGGCGCCCGGCGGCUCGAGCCCGGGUAAGCGUAAAUAGUCUGCAUGCCGCCGGGCGCCAUGCCUGCAGGUCGACUCUAGAAAACAUG”, the binding signal [3] was 3 log2 enrichment (interaction score) and the binding signal [4] was 4.19 log2 enrichment (interaction score).
“GGCUAGAACUAGUGGAUCCCCCGGCGCCCGGCGGCUCGAGCCCGGGUAAGUGUCAAUAGUCUGCAUGCCGCCGGGCGCCAUGCCUGCAGGUCGACUCUAGAAAACAUG” was tested, and the binding signal [5] was 2.71 log2 enrichment (interaction score).
For “GGCUAGAACUAGUGGAUCCCCCGGCGCCCGGCGGCUCGAGCCCGGGUAAGUGUUAAUAGUCUGCAUGCCGCCGGGCGCCAUGCCUGCAGGUCGACUCUAGAAAACAUG”, the binding signal [6] was 6.66 log2 enrichment (interaction score).
“GGCUAGAACUAGUGGAUCCCCCGGCGCCCGGCGGCUCGAGCCCGGGUAAGUGUAAUUAGUCUGCAUGCCGCCGGGCGCCAUGCCUGCAGGUCGACUCUAGAAAACAUG” was tested, and the binding signal [7] was 1.22 log2 enrichment (interaction score).
For “GGCUAGAACUAGUGGAUCCCCCGGCGCCCGGCGGCUCGAGCCCGGGUAAGUGUAAAUAGUCUGCAUGCCGCCGGGCGCCAUGCCUGCAGGUCGACUCUAGAAAACAUG”, the binding signal [7] was 3.6 log2 enrichment (interaction score) and the binding signal [4] was 2.18 log2 enrichment (interaction score).
“GGCUAGAACUAGUGGAUCCCCCGGCGCCCGGCGGCUCGAGCCCGGGUAAGUGUAAAUUGUCUGCAUGCCGCCGGGCGCCAUGCCUGCAGGUCGACUCUAGAAAACAUG” was tested, and the binding signal [8] was 4.69 log2 enrichment (interaction score).
With “GGCUAGAACUAGUGGAUCCCCCGGCGCCCGGCGGCUCGAGCCCGGGUAAGUGUAAAUCGUCUGCAUGCCGCCGGGCGCCAUGCCUGCAGGUCGACUCUAGAAAACAUG” the binding signal [9] was 4.56 log2 enrichment (interaction score).

From PMC8384837, “Expanding the binding specificity for RNA recognition by a PUF domain”
